# Results taken from PubChem BioAssay AID504834 (National Center for Advancing Translational Sciences (NCATS), 2011).
# The campaign covered roughly 320,000 compounds. About 22,000 (6.9%) were called active. Not shown: some 27% with an inconclusive outcome. This excerpt belongs to a sample that is enriched for actives. A number with no mark means an inactive call. Calls follow the shape of the dose curve; as a rule, active = well fitted inhibition curve with a large enough effect; inconclusive = small, poorly fitted or top-dose-only effect, or another doubt; inactive = no such curve, though single readings can be large or run the other way.
# Test: Primary qHTS for delayed death inhibitors of the malarial parasite plastid, 96 hour incubation
# Conditions: P. falciparum luciferase reporter growth; series mostly up to 28.7 µM; activity change, negative = inhibition: at the top concentration
# From the text: The goal of this screen is to discover new antimalarial compounds that act by inhibiting the development of the apicoplast in the malarial parasite Plasmodium falciparum. The biochemical processes that make this organelle essential for erythrocytic stage parasites are not well understood. However, antibiotics such as azithromycin and tetracycline, which target the apicoplast translational machinery, have a potent antimalarial effect.
# We have developed a cell-based assay that measures parasite growth based on the expression of an integrated copy of a firefly luciferase reporter. To detect small molecules that cause this "delayed death" phenotype, erythrocytes infected with the luciferase-expressing parasites were incubated with compounds for either one or two generations, corresponding to 48 and 96 hours, respectively. Compounds that inhibit parasite growth in the second generation, but not the first, should be enriched in antimalarials that target the apicoplast. Growth inhibition is detected by a decrease in luciferase activity.
# Assay Provider: David Fidock and Eric Ekland, Columbia University
# Keywords: NIH Roadmap, MLPCN, MLI, MLSMR, qHTS, NCGC, qHTS, malaria, luciferase, viability
# Four microliters of infected erythrocytes (2% hematocrit, 0.05% parasitemia final concentration) in culture medium were dispensed and the plates incubated for 96 hours at 37 C in 5% CO2. Two microliters of luciferase detection reagent was added and luminescence was detected by a ViewLux (PerkinElmer) reader.
# % is scaled to controls: 0 for no effect and ±100 for the full control effect; potency is read from the fitted curve at half-maximal effect.
Structure (SMILES),"activity change, negative = inhibition",Potency
O=C(CCN1C(=O)[C@H]2CC=CC[C@H]2C1=O)NCc1nc(-c2ccccc2)no1,-14.7%,–
Cc1cccc(NC(=O)/C=C/c2ccc3c(c2)OCO3)n1,–,9.28 µM (active)
Cc1cccnc1NC(=O)c1cccc(S(=O)(=O)N2CCN(c3ccc(F)cc3)CC2)c1,-18.5%,–
COCCNC(=O)C(OC(=O)c1cccs1)c1ccc(F)cc1 (stereo not drawn),–,13.1 µM (active)
O=C(c1cccc(Cl)c1)N1CCN(Cc2ccccc2)CC1,23.5%,–
Cc1cc2ncn(CCCCOc3ccccc3)c2cc1C,–,14.7 µM (active)
Cc1ccc(S(=O)(=O)N2CCCC2C(=O)NCc2ccco2)cc1 (stereo not drawn),-13.6% [at 5.75 µM],–
COc1ccc(C2/C(=C(/O)c3ccc4c(c3)CC(C)O4)C(=O)C(=O)N2Cc2ccncc2)cc1 (stereo not drawn),3.97%,–
CCOC(=O)CN/C=C(\C#N)c1ccc(F)cc1,10.4%,–
CCCCNC(=O)CCn1nc(-c2ccc(Cl)cc2)ccc1=O,-4.67%,–
CCc1cccc(C)c1NC(=O)COC(=O)CC1CCCC1,12.5%,–
Cc1cc(C)c(C#N)c(Nc2cccc(Br)c2)n1,-2.25%,–
CCn1c(-c2ccncc2)n[nH]c1=S,19.2%,–
COc1cc(/C=C2\CCCc3c2nc2ccccc2c3C(=O)O)cc(Cl)c1O,-4.48%,–
COC(=O)C1C(=O)NCC1c1ccc(C)cc1 (stereo not drawn),9.9%,–
COc1ccc(N2CCN(C(=O)CNC(=O)c3ccc(C(C)(C)C)cc3)CC2)cc1,–,4.65 µM (active)
COC(=O)c1sccc1NC(=O)COc1ccc(Cl)cc1,8.06%,–
Fc1ccc(/C=N/n2c(COc3ccccc3)n[nH]c2=S)cc1,4.78%,–
CC(O)c1nc2c(c(=O)n(C)c(=O)n2C)n1C (stereo not drawn),101%,–
CCN(CC(=O)NCCc1ccccc1)S(=O)(=O)c1ccc(C)cc1,4.36%,–
COc1ccc2ccn(C)c2c1,33.3%,–
COc1ccc(N2C(=O)CN=C2Nc2cccc(C)c2C)cc1OC,25.7%,–
COc1ccccc1N1CCN(CC(=O)NC(=O)NCc2ccco2)CC1,27.5%,–
O=c1[nH]c(N2CCN(Cc3ccc4c(c3)OCO4)CC2)nc2c1CCCC2,–,7.38 µM (active)
COc1ccc(S(=O)(=O)N2CCOCC2)cc1C(=O)NC1CCCCC1,–,4.65 µM (active)
O=C1C=CC(=O)N1c1ccc(N2CCCCC2)cc1,-18.3%,–

Structure (SMILES),"activity change, negative = inhibition",Potency
NS(=O)(=O)c1ccc(CCNC(=O)CNC(=O)Cc2ccccc2)cc1,12.5%,–
Cc1nc(C(=O)NCc2ccccc2)sc1C1(C)CC(c2cccnc2)=NO1 (stereo not drawn),-1.98%,–
N#Cc1ccc(-c2nc3cc(C#N)c(C#N)cc3nc2-c2ccccc2)cc1C#N,–,5.22 µM (active)
CN(C)c1nc(NN)nc(Nc2ccc(F)cc2)n1,1.79%,–
COc1ccc(F)c(-c2nc(CN3CCC(c4ccccc4)CC3)c(C)o2)c1,-24.4%,–
Cc1nn(C)c(Cl)c1CN1CCC(Oc2ccc(C(=O)N3CCCC3)cc2)CC1,50%,–
NC(=O)N1CCCC1C(=O)Nc1ccc(Cl)c(Cl)c1 (stereo not drawn),9.43%,–
N#CC1(NC(=O)COC(=O)Cc2n[nH]c(=O)c3ccccc23)CCCCC1,24.1%,–
CC1(C)O[C@@H]2[C@H](O1)[C@@H](CO)O[C@H]2n1c(N2CCCCC2)nc2c(N)ncnc21,8.05%,–
CC1CC(C)(C)n2c(O)c(N=NC(N)=S)c3cccc1c32 (stereo not drawn),11.4%,–
Cc1cc(=O)oc2cc(OC(C)C(=O)Nc3ccc(N4CCOCC4)cc3)ccc12 (stereo not drawn),2.35%,–
Cc1cccc(-n2cc(CN3CCN(C(=O)c4ncn[nH]4)CC3)c(-c3cccc(F)c3)n2)c1,16.2%,–
CN(C)C(=O)c1nc2ccc(Cl)cn2c1CNCc1cccc(OC(F)(F)F)c1,-21%,–
CN(C)S(=O)(=O)c1ccc(N/C=C(\[N+](=O)[O-])S(=O)(=O)c2ccccc2)cc1,49.1%,–
NNC(=O)c1ccc(COCC(F)(F)C(F)F)cc1,-23.4%,–
CCOc1ncccc1C(=O)NNC(=O)c1cccc(S(=O)(=O)Nc2ccccc2OC)c1,9.01%,–
COc1ccc(C(=O)n2nc(C)c(Br)c2C)cc1OC,-23.3%,–
CC(=O)Nc1c2c(nn1-c1cccc(C)c1)CSC2,20.2%,–
COCCn1c(CN2CCC(Cc3ccccc3)CC2)nc2c1c(=O)n(C)c(=O)n2C,–,5.22 µM (active)
Cc1ccc(C(=O)NC2CCN(C(=O)Nc3ccc(F)cc3)CC2)cc1,35.4%,–
NC1=NC(=O)S/C1=C\c1ccc(O)cc1,-5.18%,–
Cc1ccc(-n2c(C)nnc2SCC(=O)NC2CC2)cc1,11.5%,–
Cc1cc(C)nc(NS(=O)(=O)c2ccc(N3C(=O)C4CCCCC4C3=O)cc2)n1 (stereo not drawn),77.2%,–
CCCn1cc(S(=O)(=O)c2ccc(C)cc2)c(=O)c2cc(OCC)ccc21,32.7%,–
COc1cccc(C(=O)CC(=O)C(=O)Nc2ccc([N+](=O)[O-])cc2C)c1,7.8%,–
CC(C)=CCC/C(C)=C/C(=O)O,38.9%,–

Structure (SMILES),"activity change, negative = inhibition",Potency
Cc1ccn2c(=O)c(NC(=O)c3cccc4ccccc34)c(C)nc2c1,-9.77%,–
CN(C)CCCn1c(SCc2ccc(Cl)cc2)nnc1-c1ccncc1,–,2.94 µM (active)
O=C(NCc1ccccc1Cl)C1CCN(c2ncnc3c2nc2n3CCCCC2)CC1,17.6%,–
Cc1cccc([C@H](C)c2cnc[nH]2)c1C,–,4.26 µM (active)
CCC(=O)Nc1ccc2c(c1)nc(CCN1CCN(c3ccccn3)CC1)n2C,-14.1%,–
Cc1nc(C(=O)N2CCCC(C(=O)c3ccc(Cl)cc3)C2)cs1 (stereo not drawn),7.81%,–
COc1ccc(C)cc1S(=O)(=O)N(CC(=O)Nc1cccc([N+](=O)[O-])c1)c1ccc(C)cc1,–,11.7 µM (active)
O=C(NCCCc1ccccc1)C1CCC(CNc2c(N3CCCCC3)c(=O)c2=O)CC1 (stereo not drawn),-25.3%,–
COc1cc2c(C(=O)O)c(C)n(C)c2c2ccccc12,11.3%,–
CCOC(=O)N1CCN(Cc2nc3cc(NC(=O)CC)ccc3n2CC)CC1,-12.6%,–
CC(=O)c1cccc(CN2CCC(CO)(Cc3ccccc3)CC2)c1,-0.673%,–
CCN(CC)C(=O)CC(c1ccc2c(c1)OCO2)c1c(OC)cc(OC)c2c(-c3ccccc3)cc(=O)oc12 (stereo not drawn),–,11.7 µM (active)
Brc1ccc(OCCn2ccnc2)cc1,-20.6%,–
Cc1cnc(C(=O)OCc2c(C)cc(C(C)(C)C)cc2C)cn1,1.17%,–
CCOC(=O)c1ccccc1NC(=O)CSc1nc2ccccc2c(=O)[nH]1,-0.129%,–
O=C(NCc1ccccc1)C1CCN(C(=O)Cc2ccccc2)CC1,-21.4%,–
CC(=O)c1ccc2c(ccc3ccccc32)c1,55.4%,–
O=C(C1CCCN(S(=O)(=O)c2ccc([N+](=O)[O-])cc2)C1)N1CCCCC1 (stereo not drawn),83%,–
Cc1ccc(-c2nc(C#N)c(NCCCn3ccnc3)o2)cc1,237%,–
COc1ccc2[nH]c(C(=O)N/N=C/c3cc(OC)c(OC)c(OC)c3)cc2c1,–,5.86 µM (active)
COc1ccc(/C=C/C(=O)c2cc(Br)ccc(=O)c2O)cc1,–,10.4 µM (active)
CC(=O)N1c2ccc(S(=O)(=O)N3CCCC(C(=O)Nc4cccc(F)c4)C3)cc2CC1C (stereo not drawn),–,11.7 µM (active)
COc1cc(OC)cc(C(=O)Nc2ccc(S(=O)(=O)Nc3cc(C)on3)cc2)c1,-24.9%,–
CCOC(=O)c1sc(NC(=O)COc2ncnc3ccccc23)c(C(=O)OCC)c1C,-21.2%,–
CCOCCCN(C(=O)Cn1nnc(-c2ccc(OC)c(OC)c2)n1)C(CC)C(=O)NC1CCCC1 (stereo not drawn),5.08%,–
COc1ccc(CCNC2=CC(=O)CC(C)(C)C2)cc1,0%,–

Structure (SMILES),"activity change, negative = inhibition",Potency
COc1cc(/C=N/Nc2nc3ccccc3s2)ccc1O,155%,–
Cc1cc(C)c(-c2csc(NC(=O)CCCc3nc4ccccc4c(=O)[nH]3)n2)c(C)c1,–,0.329 µM (active)
COc1ccccc1CNC(=O)COn1nnc2ccc(S(=O)(=O)N3CCOCC3)cc21,-2.01%,–
O=C(O)c1ccc(N/N=C/c2cn(-c3ccccc3)nc2-c2cccs2)cc1,–,0.465 µM (active)
COc1cccc(NC(=O)C2CCCN(c3ncnc4c3nc3n4CCCCC3)C2)c1 (stereo not drawn),–,8.28 µM (active)
COc1ccc(C(=O)OCC(=O)c2ccc(Cl)s2)c(OC)c1OC,-21.3%,–
Cc1nc2sc(C(=O)c3ccccc3)c(N)c2c2c1CCCC2,-45.8%,–
Cc1cc(-c2csc(N)n2)c(C)n1Cc1ccccc1,-16.6%,–
Cc1ccc(SCCSc2ncccn2)cc1,175%,–
O=C(CSc1ccc(-c2ccc(-n3cccn3)cc2)nn1)Nc1ccc([N+](=O)[O-])cc1,155%,–
CC1CC(C)CN(c2ccc(S(=O)(=O)N3CCOCC3)cc2)C1 (stereo not drawn),0%,–
Cc1cc(-n2cnc(-c3cn(C)nc3C)n2)no1,48.3%,–
CCn1c(=N)n(CC(=O)c2cccc(OC)c2)c2ccccc21,48.5%,–
COc1ccc(C(=O)/C=C/c2cccnc2)c(OC)c1,45%,–
C[N+](C)(CCCCCC[N+](C)(C)CCCN1C(=O)c2cccc3cccc(c23)C1=O)CCCN1C(=O)c2cccc3cccc(c23)C1=O,–,0.233 µM (active)
COc1ccc(C(=O)NCC2CCCN2S(=O)(=O)c2cccs2)cc1OC (stereo not drawn),-4.53%,–
O=C(C1CCN(Cc2ccc(Cl)cc2)CC1)N1CCN(Cc2ccc3c(c2)OCO3)CC1,4.83%,–
O=C(Nc1ccccc1C(=O)N1CCCCC1)c1ccco1,32.1%,–
CCOC(=O)c1c(NC(=O)NC(C)(C)C)sc2c1CCN(C)C2,–,4.15 µM (active)
CC(C)c1ccc(OCC(O)CN2CCN(c3ccccn3)CC2)cc1 (stereo not drawn),399%,–
CCN(CC(=O)NCC(=O)Nc1cccc(C)c1C)Cc1ccccc1,-12.1%,–
CC(=O)c1ccc(NC(=O)Nc2ccc([N+](=O)[O-])cc2C)cc1,–,9.28 µM (active)
COc1ccc(C2C(C(=O)N3CCN(c4ccc(OC)cc4)CC3)c3ccccc3C(=O)N2C)cc1 (stereo not drawn),3.2%,–
COc1cc2c(cc1OC)C(c1ccccc1Br)NC(=O)C2 (stereo not drawn),0%,–
COc1ccc(C(=O)OC(C)C(=O)NC2CCCC2)cc1S(=O)(=O)N1CCOCC1 (stereo not drawn),-6.55%,–
